# Measurements from the supplement of paper PMC8728848.
# About 410 targets per protein were measured; listed, in parts, are those with the strongest signals and a random draw of the rest.
# B1: PpFlo3 (Pichia pastoris) (protein)
# chain: MGSSHHHHHHSSGLVPRGSHMQESGNGTTSDTAYACDIGATPFDGFNATIYQYQASDDNSIQDPVFMSTGYLQRNQLHSTTGVTNPGFNIFTAGVATTTLYGIPNVNYQNMLLELKGYFRADASGNYGLSLRNIDDSAILFFGRETAFECCNENLIPLDEAPTDYSLFTIKEGEASTNPDSYTYTQYLEAGRYYPVRTFFANIRTRAVFNFTMTLPDGSELTDFQNYIFQFGALNQ
# Tests used:
# Assay in all cases: glycan array binding signal (z-score within array); higher = stronger binding
# Conditions in all cases: glycan notation: IUPAC condensed, linker removed
# Fuc(a1-2)Gal(b1-3)GalNAc = molecular target: Fuc(a1-2)Gal(b1-3)GalNAc
# Procedure, shortened: (§1)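 Columns mapping to the same glycan were averaged after glycan names were converted to IUPAC-condensed notation. The data come from 3228 arrays in the Consortium for Functional Glycomics database, limited to those with an available protein sequence. Binding is reported as a within-array Z-score averaged across arrays of one protein sequence and across linkers.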
# [1] = molecular target: Fuc(a1-2)Gal(b1-3)GalNAc(a1-3)[Fuc(a1-2)]Gal(b1-4)GlcNAc
# Procedure, shortened: as §1
# Fuc(a1-2)Gal(b1-4)GlcNAc = molecular target: Fuc(a1-2)Gal(b1-4)GlcNAc
# Procedure, shortened: as §1
# [2] = molecular target: Fuc(a1-2)Gal(b1-4)GlcNAc(b1-2)Man(a1-3)[Fuc(a1-2)Gal(b1-4)GlcNAc(b1-2)Man(a1-6)]Man(b1-4)GlcNAc(b1-4)[Fuc(a1-6)]GlcNAc
# Procedure, shortened: as §1
# [3] = molecular target: Fuc(a1-2)Gal(b1-4)[Fuc(a1-3)]GlcNAc
# Procedure, shortened: as §1
# [4] = molecular target: Fuc(a1-2)Gal(b1-4)[Fuc(a1-3)]GlcNAc(b1-3)Gal(b1-4)[Fuc(a1-3)]GlcNAc(b1-3)Gal(b1-4)[Fuc(a1-3)]GlcNAc
# Procedure, shortened: as §1
# Fuc(a1-2)Gal6S(b1-4)Glc = molecular target: Fuc(a1-2)Gal6S(b1-4)Glc
# Procedure, shortened: as §1
# [5] = molecular target: Fuc(a1-2)[Gal(a1-3)]Gal(b1-3)GlcNAc(b1-2)Man(a1-3)[Fuc(a1-2)[Gal(a1-3)]Gal(b1-3)GlcNAc(b1-2)Man(a1-6)]Man(b1-4)GlcNAc(b1-4)GlcNAc
# Procedure, shortened: as §1
# [6] = molecular target: Fuc(a1-2)[GalNAc(a1-3)]Gal
# Procedure, shortened: as §1
# [7] = molecular target: Fuc(a1-2)[GalNAc(a1-3)]Gal(b1-3)GlcNAc(b1-3)GalNAc
# Procedure, shortened: as §1
# [8] = molecular target: Fuc(a1-2)[GalNAc(a1-3)]Gal(b1-4)GlcNAc(b1-3)Gal(b1-4)GlcNAc(b1-3)Gal(b1-4)GlcNAc
# Procedure, shortened: as §1
# [9] = molecular target: Fuc(a1-3)[Gal(b1-4)]GlcNAc(b1-4)Gal(b1-4)[Fuc(a1-3)]GlcNAc
# Procedure, shortened: as §1
# [10] = molecular target: Fuc(a1-3)[Gal(b1-4)]GlcNAc(b1-6)GalNAc
# Procedure, shortened: as §1
# Gal(a1-4)Gal(b1-4)GlcNAc = molecular target: Gal(a1-4)Gal(b1-4)GlcNAc
# Procedure, shortened: as §1
# Gal(b1-3)GlcNAc = molecular target: Gal(b1-3)GlcNAc
# Procedure, shortened: as §1
# [11] = molecular target: Gal(b1-3)GlcNAc(b1-3)GalNAc
# Procedure, shortened: as §1
# Gal(b1-4)Glc6S = molecular target: Gal(b1-4)Glc6S
# Procedure, shortened: as §1
# [12] = molecular target: Gal(b1-4)GlcNAc(b1-2)Man(a1-3)[Man(a1-6)]Man(b1-4)GlcNAc(b1-4)GlcNAc
# Procedure, shortened: as §1
# Gal(b1-6)Gal = molecular target: Gal(b1-6)Gal
# Procedure, shortened: as §1
# [13] = molecular target: Gal3S(b1-3)[Fuc(a1-4)]GlcNAc
# Procedure, shortened: as §1
# Gal3S6S(b1-4)GlcNAc = molecular target: Gal3S6S(b1-4)GlcNAc
# Procedure, shortened: as §1
# Gal3S6S(b1-4)GlcNAc6S = molecular target: Gal3S6S(b1-4)GlcNAc6S
# Procedure, shortened: as §1
# GalNAc(b1-3)GalNAc = molecular target: GalNAc(b1-3)GalNAc
# Procedure, shortened: as §1
# [14] = molecular target: Glc(a1-4)Glc(a1-4)Glc(a1-4)Glc
# Procedure, shortened: as §1
# Glc(b1-4)Glc = molecular target: Glc(b1-4)Glc
# Procedure, shortened: as §1
# [15] = molecular target: GlcNAc(b1-2)[GlcNAc(b1-4)]Man(a1-3)[GlcNAc(b1-2)Man(a1-6)]Man(b1-4)GlcNAc(b1-4)GlcNAc
# Procedure, shortened: as §1
# GlcNAc(b1-3)Gal(b1-4)Glc = molecular target: GlcNAc(b1-3)Gal(b1-4)Glc
# Procedure, shortened: as §1
# GlcNAc(b1-3)GalNAc = molecular target: GlcNAc(b1-3)GalNAc
# Procedure, shortened: as §1
# GlcNAc(b1-3)Man = molecular target: GlcNAc(b1-3)Man
# Procedure, shortened: as §1
# [16] = molecular target: GlcNAc(b1-3)[GlcNAc(b1-6)]GalNAc
# Procedure, shortened: as §1
# [17] = molecular target: Man(a1-2)Man(a1-6)[Man(a1-3)]Man(a1-6)[Man(a1-2)Man(a1-2)Man(a1-3)]Man(b1-4)GlcNAc(b1-4)GlcNAc
# Procedure, shortened: as §1
# Neu5Ac(a2-3)Gal = molecular target: Neu5Ac(a2-3)Gal
# Procedure, shortened: as §1
# [18] = molecular target: Neu5Ac(a2-3)Gal(b1-4)[Fuc(a1-3)]GlcNAc(b1-3)Gal(b1-4)[Fuc(a1-3)]GlcNAc(b1-3)Gal(b1-4)[Fuc(a1-3)]GlcNAc
# Procedure, shortened: as §1
# [19] = molecular target: Neu5Ac(a2-3)[GalNAc(b1-4)]Gal(b1-4)GlcNAc
# Procedure, shortened: as §1
# [20] = molecular target: Neu5Ac(a2-6)Gal(b1-4)GlcNAc
# Procedure, shortened: as §1
# [21] = molecular target: Neu5Ac(a2-6)Gal(b1-4)GlcNAc(b1-2)Man(a1-3)[Man(a1-6)]Man(b1-4)GlcNAc(b1-4)GlcNAc
# Procedure, shortened: as §1
# [22] = molecular target: Neu5Ac(a2-6)Gal(b1-4)GlcNAc(b1-2)Man(a1-6)[GlcNAc(b1-2)Man(a1-3)]Man(b1-4)GlcNAc(b1-4)GlcNAc
# Procedure, shortened: as §1
# [23] = molecular target: Neu5Ac(a2-8)Neu5Ac(a2-3)Gal(b1-3)GalNAc(b1-4)[Neu5Ac(a2-8)Neu5Ac(a2-3)]Gal(b1-4)Glc
# Procedure, shortened: as §1
# [24] = molecular target: Neu5Ac9Ac(a2-3)Gal(b1-3)GlcNAc
# Procedure, shortened: as §1
# Neu5Gc(a2-3)Gal(b1-4)Glc = molecular target: Neu5Gc(a2-3)Gal(b1-4)Glc
# Procedure, shortened: as §1
binder,measurement,setting,value
B1,glycan array binding signal (z-score),Fuc(a1-2)Gal(b1-3)GalNAc,-0.256
same,glycan array binding signal (z-score),[1],-0.217
same,glycan array binding signal (z-score),Fuc(a1-2)Gal(b1-4)GlcNAc,-0.242
same,glycan array binding signal (z-score),[2],-0.263
same,glycan array binding signal (z-score),[3],4.84
same,glycan array binding signal (z-score),[4],4.32
same,glycan array binding signal (z-score),Fuc(a1-2)Gal6S(b1-4)Glc,-0.279
same,glycan array binding signal (z-score),[5],-0.259
same,glycan array binding signal (z-score),[6],-0.298
same,glycan array binding signal (z-score),[7],-0.014
same,glycan array binding signal (z-score),[8],-0.303
same,glycan array binding signal (z-score),[9],2.75
same,glycan array binding signal (z-score),[10],-0.238
same,glycan array binding signal (z-score),Gal(a1-4)Gal(b1-4)GlcNAc,-0.139
same,glycan array binding signal (z-score),Gal(b1-3)GlcNAc,-0.201
same,glycan array binding signal (z-score),[11],-0.296
same,glycan array binding signal (z-score),Gal(b1-4)Glc6S,4.38
same,glycan array binding signal (z-score),[12],-0.233
same,glycan array binding signal (z-score),Gal(b1-6)Gal,-0.281
same,glycan array binding signal (z-score),[13],5.08
same,glycan array binding signal (z-score),Gal3S6S(b1-4)GlcNAc,-0.27
same,glycan array binding signal (z-score),Gal3S6S(b1-4)GlcNAc6S,-0.269
same,glycan array binding signal (z-score),GalNAc(b1-3)GalNAc,5.1
same,glycan array binding signal (z-score),[14],-0.242
same,glycan array binding signal (z-score),Glc(b1-4)Glc,-0.246
same,glycan array binding signal (z-score),[15],4.67
same,glycan array binding signal (z-score),GlcNAc(b1-3)Gal(b1-4)Glc,-0.291
same,glycan array binding signal (z-score),GlcNAc(b1-3)GalNAc,-0.266
same,glycan array binding signal (z-score),GlcNAc(b1-3)Man,6.76
same,glycan array binding signal (z-score),[16],1.75
same,glycan array binding signal (z-score),[17],-0.271
same,glycan array binding signal (z-score),Neu5Ac(a2-3)Gal,-0.283
same,glycan array binding signal (z-score),[18],-0.266
same,glycan array binding signal (z-score),[19],-0.272
same,glycan array binding signal (z-score),[20],-0.282
same,glycan array binding signal (z-score),[21],-0.281
same,glycan array binding signal (z-score),[22],4.82
same,glycan array binding signal (z-score),[23],-0.017
same,glycan array binding signal (z-score),[24],-0.267
same,glycan array binding signal (z-score),Neu5Gc(a2-3)Gal(b1-4)Glc,-0.276
